Bioassay records deposited in PubChem BioAssay by National Center for Advancing Translational Sciences (NCATS).
This is a sample that favours compounds with a hit; in the whole collection about 12% have one here.
Shiga toxin inh – A qHTS for Small Molecule Inhibitors of Shiga Toxin. Vero cells, Shiga toxin protein synthesis inhibition reporter. AID 2315, 2010. inhibition, % at 38.7 µM. 9.2% of 290,000 active; in the data active = inhibition mostly above about 28%, no sharp cut-off; inactive = mostly below about 43%
Cycloheximide cs – Cycloheximide Counterscreen for Small Molecule Inhibitors of Shiga Toxin. cell reporter, cycloheximide protein synthesis inhibition counterscreen. max response, %. 12% of 300,000 active. AID 2314, 2010; in the data active = max response mostly above about 13%, no sharp cut-off; inactive = mostly below about 14%; note: read at 38.3 µM for the half of the compounds with a filed dose
FMDV inh – High Throughput Screening for Foot and Mouth Disease Virus Antivirals | 1.2% of 410,000 active | AID 1159524, 2015 | Potency, µM (highest dose often 57.9 µM), actives largely listed as inhibitors | FMDV antiviral cell-based qHTS; calls by dose curve; tested in HEK293T cells; note: read-out not given here; nearly all actives have a fitted effect of over 45% in size
Sm TGR block – qHTS Assay for the Inhibitors of Schistosoma Mansoni Peroxiredoxins | Schistosoma mansoni thioredoxin glutathione reductase (TGR), Q962Y6 | purified TGR, DTNB reduction, TNB absorbance 405 nm | Potency, µM (titrated, usually from 114 µM), usual class: inhibitors | 3% of 360,000 active | AID 485364, 2010; active = well fitted inhibition curve with a large enough effect; inconclusive = small, poorly fitted or top-dose-only effect; inactive = no such curve, though single readings can be large or run the other way; note: nearly all actives have a fitted effect of over 60% in size
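TGR 20 nM + NADPH 100 uM (dispensed conc.), cpd preinc 15 min RT; start with NADPH (500 uM addition) then DTNB (15 mM addition). Kinetic TNB absorbance, 405 nm filter. Four-parameter Hill fit across titration.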
A number is an active result; i = inactive; ? = inconclusive; nt = no result shown; ! = a repeat was not active.

SMILES	Shiga toxin inh	Cycloheximide cs	FMDV inh	Sm TGR block
CC1CN(C(=O)Nc2ccc3c(c2)OCO3)CC(C)O1 (stereo not given)	50	45	i	i
Cc1ccc(NC(=O)CSc2n[nH]c(-c3ccc(F)cc3)n2)cc1F	nt	nt	i	i
O=C(COc1ccccc1Br)NCc1ccccn1	64	29	i	i
CC(=O)Nc1ccc(S(=O)(=O)N2CCOCC2)cc1	i	i	i	i
COc1cccc(C=C(C#N)C(=O)c2ccccc2)c1	nt	nt	i	nt
Cc1ccc(OCC(=O)N/N=C/C=C/c2ccco2)c(Br)c1	i	i	i	28µM
CC(C)(C)OC(=O)N/N=C\c1ccc(OC(=O)c2ccco2)cc1	78.9	38.5	i	i
CC1CCN(S(=O)(=O)c2cc(C(=O)N3CCN(c4ncccn4)CC3)ccc2Br)CC1	i	i	20µM	i
O=C(c1ccco1)N1CCN(C2CC(=O)N(c3ccc4c(c3)OCO4)C2=O)CC1 (stereo not given)	i	i	i	i
CNC(=O)C1CCC(Cn2c(=O)c3sccc3n(CC(=O)Nc3cc(F)ccc3F)c2=O)CC1 (stereo not given)	nt	nt	i	i
COc1ccc(-c2cc(C(F)(F)F)nc(SCCC(=O)Nc3ccc(O)cc3)n2)cc1	nt	nt	i	i
O=C(N/N=C/c1c[nH]c2ccccc12)c1ccc(Br)cc1	54.3	31.7	i	i
COc1ccc(C2=NN3C(C2)c2ccccc2OC3c2cccs2)cc1 (stereo not given)	62.5	58.9	i	?
CCCCCN=c1ccn(Cc2ccccc2)c2ccccc12	nt	nt	40µM	nt
COc1ccc(NC(=O)CN(C)CC(=O)c2[nH]c(C)c(C(C)=O)c2C)cc1	nt	nt	i	?
O=C(N/N=C/C1=C(N2CCOCC2)C(=C\c2ccccc2)/CC1)Nc1ccccc1	i	i	i	i
OC(COc1ccc2cc(Br)ccc2c1)CN1CCCC1 (stereo not given)	77.0	46.0	i	i
Cc1ccc(/C=N/NC(=O)Cc2cccn2C)cc1	46	26	i	?
O=C(Nc1ccn(Cc2ccc(Cl)cc2)n1)c1ccc2c(c1)OCO2	50	i	i	i
CC(=O)NC(CC(=O)OC(C)C(=O)Nc1ccc(Cl)cn1)c1ccccc1 (stereo not given)	nt	nt	i	i
N/C(=N\c1nc2ccccc2o1)NC(=O)c1ccccc1F	100	47	i	i
Cc1cc(NS(=O)(=O)c2ccc(NC(=S)NC(=O)c3ccccc3)cc2)no1	i	i	i	50µM
Cc1ccc(C(=O)/C=C2\NCCNC2=O)cc1	10	32	i	i
Fc1cccc(/C=N/N=C/c2cccc(F)c2)c1	112	31	i	i
CCc1noc(C)c1C(=O)Nc1nc(-c2ccc(OC)c(OC)c2)cs1	nt	nt	18µM	i
SMILES	Shiga toxin inh	Cycloheximide cs	FMDV inh	Sm TGR block
Cc1ccc(NC(=O)Cn2cnc3c(oc4ccccc43)c2=O)cc1	nt	nt	i	i
Cc1nc(-c2ccccc2)sc1C1(C)CC(c2c(Cl)cccc2Cl)=NO1 (stereo not given)	53	20	i	i
COc1ccc2c(c1)CCc1c(C(=O)Nc3c(C)nn(Cc4c(Cl)cccc4Cl)c3C)noc1-2	nt	nt	i	i
COc1cc(/C=N/N(C)c2ccccc2)cc(Cl)c1O	i	37.5	i	i
Nn1cnnc1N/N=C\c1ccc(-c2ccccc2[N+](=O)[O-])o1	i	17	i	i
O=C(c1ccccc1)N1N=C(c2ccccc2)CC1c1ccccc1O (stereo not given)	i	i	i	i
COc1ccc(C)cc1NC(=O)C(CCSC)NS(=O)(=O)c1ccc2c(c1)oc(=O)n2C (stereo not given)	nt	nt	i	i
CN(C)c1ccc(/C(=N\O)c2ccccc2)cc1	83.1	34.6	i	i
CCN1CCN(C(=O)c2cccc(OC3CCN(S(=O)(=O)N(C)C)CC3)c2)CC1	i	27.0	i	i
O=C(COc1ccccc1)OCC(=O)N1CCCc2ccccc21	nt	nt	i	i
CN(CC(=O)Nc1ccccc1Cl)S(=O)(=O)c1ccc(C(=O)N2CCOCC2)s1	nt	nt	i	i
COc1ccc(C(=O)/C=C/Nc2cccc(O)c2)cc1	i	i	i	i
COc1cccc(N2CC(NC(=O)C3CCCCC3)CC2=O)c1 (stereo not given)	nt	nt	i	i
CCn1nc(C)c2c(-c3ccccc3)cc(=O)n(C(C)C(=O)NCc3ccc(C)cc3)c21 (stereo not given)	nt	nt	i	i
CC(=O)Nc1ccc(S(=O)(=O)NCC(=O)OCC(=O)NC(=O)C2CCCCC2)cc1	i	21	i	i
N#Cc1c[nH]n2c(NC3CCCCC3)c(-c3cccc(Cl)c3)nc12	nt	nt	i	i
Fc1ccc2nc(C3CCN(Cc4nc(CC5CC5)no4)CC3)[nH]c2c1	i	15.2	i	i
C/C(=C\c1ccccc1)C(=O)Nc1ccc(Cl)cn1	95	39	i	i
Cc1cccc(-c2nc3scc(CCNS(=O)(=O)c4ccc(F)c(C(F)(F)F)c4)n3n2)c1	nt	nt	i	?
Cc1cc(C(=O)Nc2ccc(C(C)C)cc2)c2c(C)nn(-c3ccccc3)c2n1	nt	nt	i	i
O=C(O)c1ccc(/C=C2\COc3ccccc3C2=O)cc1	i	22	22µM	?
CC1CC(=O)c2c(cc3c(-c4c(O)cc(O)c5c(O)c6c(cc45)OC(C)CC6=O)c(O)cc(O)c3c2O)O1 (stereo not given)	i	i	35.5µM	i
CCCC(=O)NC(=S)Nc1sc2c(c1C(N)=O)CCC2	i	i	i	i
CN(C(=O)NCc1noc2ccccc12)c1cccc(Cl)c1	nt	nt	i	i
COc1ccc(C2/C=C\CN(CC(C)(C)C)CC(=O)N2Cc2ccc(F)cc2)cc1 (stereo not given)	i	i	i	31.6µM
SMILES	Shiga toxin inh	Cycloheximide cs	FMDV inh	Sm TGR block
COc1ccc(-c2n[nH]c(=S)n2-c2ccc3c(c2)OCCO3)cc1OC	50	23	i	i
Cc1[nH]nc(Nc2ccc(Br)cc2)c1[N+](=O)[O-]	112	56	i	i
CCn1c(C)nc2cc(C(=O)NNC(=S)Nc3ccc(Cl)cc3Cl)ccc21	i	16.4	i	i
COc1cc(CNC(=O)CCCC/C=C/C(C)C)ccc1O	nt	nt	44.7µM!	i
CCc1ccc(/C=C/C(=O)c2c(C)cc(C)[nH]c2=O)cc1	i	i	28.2µM	?
Cc1ccc(-c2nc3ccccc3s2)cc1S(=O)(=O)N1CCCC1	i	29.9	i	i
Cc1cc(C(=O)CSc2nc3ccccc3o2)c(C)n1CC1CCCO1 (stereo not given)	78.0	66.7	?	i
O=C1[C@@H]2Cc3c([nH]c4ccccc34)C(c3ccccc3)N2C(=O)CN1C1CCN(Cc2ccccc2)CC1 (stereo not given in full)	i	i	i	i
O=C(CCSc1nnc(-c2ccccc2)o1)N1CCOCC1	i	i	i	i
CCCCN1CC2([N+](=O)[O-])C=CC(=O)C([N+](=O)[O-])(C1)C2CC(=O)c1ccccc1 (stereo not given)	i	i	i	22.4µM
